# Measurements: PubChem BioAssay
# “And” between values parts separate entries of the source, which are not always exact repeats. Equal entries are not always repeated. The source made the active and inactive calls.
# Assays:
# [1] = small molecules captured by biotinylated probe aFSTL3 – biochemical, small-molecule microarray, fluorescence 635/667, stem cell growth factor project, primary screen (AID 1064); settings: higher = more signal;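 also: measures binding of the biotinylated anti-FSTL3 antibody to printed compounds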
# [2] = binders from COS7 lysate, DM2A8 probe, primary screen, torsin A project, cell lysate, small-molecule microarray, fluorescence 635/667 (AID 1065); settings: higher = more signal, COS7 lysate expressing mutant human TOR1A
# [3] = small molecules captured by biotinylated probe aFGF2 – biochemical, small-molecule microarray, fluorescence 635/667, stem cell growth factor project, primary screen (AID 1067); settings: higher = more signal;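 also: measures binding of biotinylated aFGF2 protein to printed compounds on slides; z-score merges feature fluorescence and signal-to-noise across triplicate slides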
# [4] = small molecules captured by biotinylated probe aFGF10 – biochemical, small-molecule microarray, fluorescence 635/667, stem cell growth factor project, primary screen (AID 1071); settings: higher = more signal;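 also: score merges 667 nm spot intensity and signal to noise from triplicate slides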
# [5] = target: Neurogenic locus notch homolog protein 2 (Homo sapiens) (UniProt Q04721); test: small molecules binding Notch2 protein – biochemical, small-molecule microarray, 635 nm fluorescence, stem cell growth factors, primary screen (AID 1073); settings: higher = more signal
# [6] = target: Pro-neuregulin-1, membrane-bound isoform (Homo sapiens) (UniProt Q02297); test: small molecules binding neuregulin-1 protein – biochemical, small-molecule microarray, fluorescence 635/667, psychiatric disease protein project, primary screen (AID 1075); settings: NRG1 binding, 635 nm fluorescence, higher = more signal;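 also: score combines 667 nm spot fluorescence with signal to noise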
# [7] = test system: Neuregulin-1 EGF-like domain; test: small molecules binding NRG1 EGF domain – biochemical, small-molecule microarray, 635 nm fluorescence, primary screen (AID 1081); settings: higher = more signal;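 also: binding of the protein to compounds printed on small-molecule microarray slides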
# [8] = FRG1 expression reporter modulators in myotubes – cell-based, C2C12 myotubes, firefly/Renilla luciferase, luminescence, FRG1 inhibition for FSHD, primary screen (AID 1084); settings: FRG1 promoter luciferase, higher = more signal, called active from +8 up or from −8 down
# [9] = small molecules captured by biotinylated probe aFST – biochemical, small-molecule microarray, fluorescence 635/667, stem cell growth factor project, primary screen (AID 1086); settings: higher = more signal;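 also: score merges 667 nm fluorescence with signal-to-noise of each printed compound spot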
# [10] = binders of probe aHhip on microarray, primary screen, stem cell growth factor project, biochemical, small-molecule microarray, fluorescence 635/667 (AID 1087); settings: higher = more signal;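 also: score merges spot fluorescence at 667nm with spot signal to noise ratio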
# Pro-neuregulin-1, membrane-bound isoform (Homo sapiens), sequence (Q02297 whole entry, looked up, the tested form may be a part, canonical isoform): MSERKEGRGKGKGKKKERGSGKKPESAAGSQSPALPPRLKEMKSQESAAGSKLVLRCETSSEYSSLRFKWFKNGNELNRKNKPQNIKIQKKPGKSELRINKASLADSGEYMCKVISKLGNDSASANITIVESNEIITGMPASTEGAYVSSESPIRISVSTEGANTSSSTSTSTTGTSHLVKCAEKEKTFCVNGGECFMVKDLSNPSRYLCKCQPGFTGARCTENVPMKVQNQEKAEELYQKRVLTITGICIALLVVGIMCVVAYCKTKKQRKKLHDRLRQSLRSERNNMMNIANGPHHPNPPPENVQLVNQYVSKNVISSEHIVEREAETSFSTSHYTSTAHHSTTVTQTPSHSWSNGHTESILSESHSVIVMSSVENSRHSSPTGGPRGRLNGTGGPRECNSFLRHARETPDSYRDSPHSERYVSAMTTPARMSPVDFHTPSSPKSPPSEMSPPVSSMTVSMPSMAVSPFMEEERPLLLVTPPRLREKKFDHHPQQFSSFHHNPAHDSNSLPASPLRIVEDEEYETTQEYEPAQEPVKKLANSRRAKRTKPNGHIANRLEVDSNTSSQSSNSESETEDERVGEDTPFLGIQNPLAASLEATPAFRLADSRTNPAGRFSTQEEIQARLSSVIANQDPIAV
# Neurogenic locus notch homolog protein 2 (Homo sapiens), sequence (Q04721 whole entry, looked up, canonical isoform): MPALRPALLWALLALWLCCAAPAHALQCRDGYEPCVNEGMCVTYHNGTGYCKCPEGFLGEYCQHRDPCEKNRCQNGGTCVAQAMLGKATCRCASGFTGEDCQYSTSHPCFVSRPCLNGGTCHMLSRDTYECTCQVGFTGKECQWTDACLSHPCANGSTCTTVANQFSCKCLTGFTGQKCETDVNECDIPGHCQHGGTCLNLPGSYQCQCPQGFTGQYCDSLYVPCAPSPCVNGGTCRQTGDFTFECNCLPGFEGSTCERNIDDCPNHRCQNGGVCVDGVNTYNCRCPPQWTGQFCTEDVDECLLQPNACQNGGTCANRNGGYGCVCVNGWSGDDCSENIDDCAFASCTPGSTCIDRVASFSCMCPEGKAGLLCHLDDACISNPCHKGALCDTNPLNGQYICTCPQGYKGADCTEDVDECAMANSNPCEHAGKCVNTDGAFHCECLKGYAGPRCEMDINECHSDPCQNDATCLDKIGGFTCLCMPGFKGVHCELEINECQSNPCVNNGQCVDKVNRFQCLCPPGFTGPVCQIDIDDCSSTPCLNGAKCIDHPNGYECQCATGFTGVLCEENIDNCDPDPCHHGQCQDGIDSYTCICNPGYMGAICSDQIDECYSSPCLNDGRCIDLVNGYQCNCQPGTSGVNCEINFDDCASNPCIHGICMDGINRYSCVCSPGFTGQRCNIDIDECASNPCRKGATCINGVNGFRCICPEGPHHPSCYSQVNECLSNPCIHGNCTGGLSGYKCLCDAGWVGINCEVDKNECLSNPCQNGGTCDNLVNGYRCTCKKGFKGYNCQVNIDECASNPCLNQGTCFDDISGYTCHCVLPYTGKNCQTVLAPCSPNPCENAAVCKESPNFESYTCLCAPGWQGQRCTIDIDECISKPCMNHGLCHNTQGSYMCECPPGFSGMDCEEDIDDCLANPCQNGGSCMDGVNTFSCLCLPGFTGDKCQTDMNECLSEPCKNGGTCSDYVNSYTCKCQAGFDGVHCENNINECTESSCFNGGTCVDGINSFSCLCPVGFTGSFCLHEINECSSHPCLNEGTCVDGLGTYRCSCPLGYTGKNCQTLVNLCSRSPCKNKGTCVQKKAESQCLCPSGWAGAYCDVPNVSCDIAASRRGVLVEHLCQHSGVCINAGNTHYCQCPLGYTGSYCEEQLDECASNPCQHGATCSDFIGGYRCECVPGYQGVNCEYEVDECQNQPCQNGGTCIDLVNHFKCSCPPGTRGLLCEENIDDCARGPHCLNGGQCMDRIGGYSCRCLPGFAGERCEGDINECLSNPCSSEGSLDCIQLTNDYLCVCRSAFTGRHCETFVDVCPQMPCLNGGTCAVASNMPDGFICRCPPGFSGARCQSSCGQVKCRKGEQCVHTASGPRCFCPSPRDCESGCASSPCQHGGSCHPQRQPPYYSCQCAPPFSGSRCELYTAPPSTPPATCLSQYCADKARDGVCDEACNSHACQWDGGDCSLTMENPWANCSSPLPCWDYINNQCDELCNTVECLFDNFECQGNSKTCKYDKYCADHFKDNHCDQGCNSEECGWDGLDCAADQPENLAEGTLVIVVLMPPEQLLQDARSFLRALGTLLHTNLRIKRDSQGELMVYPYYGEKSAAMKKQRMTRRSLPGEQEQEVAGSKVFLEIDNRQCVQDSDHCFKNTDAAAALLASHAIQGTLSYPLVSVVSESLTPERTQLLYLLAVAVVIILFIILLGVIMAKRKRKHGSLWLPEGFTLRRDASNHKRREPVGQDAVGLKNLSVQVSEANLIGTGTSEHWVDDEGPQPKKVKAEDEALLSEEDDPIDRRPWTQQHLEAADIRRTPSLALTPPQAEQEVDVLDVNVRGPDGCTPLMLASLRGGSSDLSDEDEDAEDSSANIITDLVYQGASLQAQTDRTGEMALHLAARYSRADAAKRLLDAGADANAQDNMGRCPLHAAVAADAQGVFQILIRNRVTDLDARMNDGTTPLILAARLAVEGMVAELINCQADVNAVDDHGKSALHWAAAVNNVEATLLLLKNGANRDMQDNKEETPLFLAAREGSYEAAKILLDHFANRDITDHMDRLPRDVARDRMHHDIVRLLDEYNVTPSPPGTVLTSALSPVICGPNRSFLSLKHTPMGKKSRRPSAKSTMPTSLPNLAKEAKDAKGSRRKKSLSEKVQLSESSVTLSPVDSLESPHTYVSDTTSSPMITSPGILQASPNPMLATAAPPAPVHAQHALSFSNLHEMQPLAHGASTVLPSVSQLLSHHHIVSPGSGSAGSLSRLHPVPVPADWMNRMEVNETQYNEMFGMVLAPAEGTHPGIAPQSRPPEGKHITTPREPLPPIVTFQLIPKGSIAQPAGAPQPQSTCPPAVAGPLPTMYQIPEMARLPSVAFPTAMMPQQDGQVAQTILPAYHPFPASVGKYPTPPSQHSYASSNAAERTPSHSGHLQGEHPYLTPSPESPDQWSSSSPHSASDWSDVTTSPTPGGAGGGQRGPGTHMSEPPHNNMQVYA
SMILES,composite z-score [1],composite z-score [2],composite z-score [3],composite z-score [4],composite z-score [5],composite z-score [6],composite z-score [7],z-score [8],composite z-score [9],composite z-score [10]
COC(=O)C1=C(C)N(Cc2ccccc2)C2=C3C(=O)N(c4ccccc4)C(=O)[C@@H]3[C@@](O)(C(=O)OC)C(=O)N2[C@@H]1c1ccccc1,-0.302 and -0.483,0.205 and 0.642,-0.118 and -0.137,0.738 and 0.591,0.897 and 1.21,0.383 and 0.418,1.02 and 0.99,0.0445 (inactive) and -1.22 (inactive),0.366 and 0.346,-0.166 and -0.375
C[N+](C)(C)CCCCNC(=O)[C@H]1C[C@H]2C(=O)N[C@@H](CCCC[N+](C)(C)C)C(=O)N2[C@H]1c1ccc(O)cc1,-0.589 and -0.197,2 and 1.03,-0.051 and -0.216,0.889 and 0.379,0.443 and -0.234,0.289 and -0.641,1.38 and 0.394,0.717 (inactive) and 0.376 (inactive),-0.142 and 0.287,0.21 and -0.134
COc1ccc(-c2ccc3c(n2)CCCN3CC(O)CN2CCCc3nc(-c4ccc(Br)cc4)ccc32)cc1 (stereo not given),0.0623 and 0.0721,0.744 and 0.464,0.12,0.505 and 0.348,0.684 and 0.709,1.05 and 0.841,0.973 and 0.101,3.12 (inactive) and 3.15 (inactive),0.584 and 0.306,0.281 and 0.167
CCOC(=O)NN=C1C[C@@H](O)[C@@H](O)[C@@H]2[C@@H]3C(=O)N(Cc4ccccc4)C(=O)[C@@H]3CC[C@@H]12,-0.629,0.0854,-0.202,0.295,0.388,0.318,-0.026,-0.0833 (inactive),-0.0089,-0.0391
CCOC(=O)c1ccc(NC(=O)O[C@H]2[C@H](OC(=O)Nc3ccccc3)[C@@H](OC(=O)Nc3ccccc3)[C@@H](OC)O[C@@H]2CO)cc1,0.181 and 0.179,0.791 and 0.936,0.211 and 0.164,1.01 and 1.18,1.59 and 1.44,1.46 and 1.3,1.33 and 1.43,1.13 (inactive) and 0.183 (inactive),1.29 and 1.2,0.167 and 0.24
CO[C@@H]1C=CCC(=O)N2CCC[C@H]2C(=O)OC[C@H](C)C(=O)OC[C@H]1C,-0.368,1.3,-0.0676,0.0525,-0.244,-0.226,1.07,0.0531 (inactive),0.191,0.501
C=CCN(CCCC)C(=O)C(c1cccs1)N(CCOCCO)C(=O)/C=C\C(=O)O (stereo not given),0.673 and -0.0069,0.878 and 0.902,-0.208 and -0.23,-1.36 and 0.428,-1.8 and -0.746,1.34 and 0.823,0.903 and 0.941,-1.65 (inactive) and -0.784 (inactive),-0.496 and -0.114,-0.134 and -0.236
C=CCN(C(=O)C(c1cccs1)N(C(=O)/C=C\C(=O)O)c1ccc(CCO)cc1)C(C)(C)C (stereo not given),0.396 and 0.476,-0.534 and -0.804,-0.212 and -0.192,-0.439 and -1.66,-0.898 and -1.52,1.04 and 2.28,0.71 and 1.3,1.28 (inactive) and 0.16 (inactive),-0.23 and -0.706,-0.0618 and -0.134
C[C@@H]1CC[C@@H](C(=O)O)N[C@H]1c1ccc(-c2ccco2)cc1,-0.462,0.712,-0.0502,0.422,0.571,0.486,0.811,0.0786 (inactive),0.583,-0.0173
C=CCN(C(=O)C1N(CCCCCCO)C(=O)C2C(C(=O)O)C3C=CC21O3)c1ccc(OC)cc1 (stereo not given),0.859 and 1.23,-0.585 and -0.754,-0.241 and -0.18,-2.33 and -1.4,-2.07 and -1.8,1.12 and -1.47,0.786 and -1.16,0.608 (inactive) and 0.789 (inactive),-0.718 and -0.496,-0.126 and 0.0623
CO[C@@H]1COC(=O)CC=C[C@H](C)[C@@H](NS(=O)(=O)c2ccc(C)cc2)COC(=O)CC=C[C@@H]1C,-0.226 and -0.425,0.711 and 1.44,-0.234 and -0.127,0.433 and -0.153,0.671 and -0.333,0.0292 and -0.476,0.628 and 0.956,0.994 (inactive) and 0.445 (inactive),0.0151 and 0.106,0.113 and -0.0391
C=CCN(Cc1ccccc1)C(=O)C1N(c2ccc(CCO)cc2)C(=O)C2C(C(=O)O)C3C=CC21O3 (stereo not given),1.72 and 0.902,-0.723 and -0.963,-0.194 and -0.19,-0.362 and -0.749,-2.7 and -2.66,0.191 and -0.96,0.161 and -0.559,2.4 (inactive) and 1.24 (inactive),-1.44 and -0.907,-0.0994 and -0.431
CON(C)C(=O)c1nnc2c3ccccc3n(S(=O)(=O)c3ccc(C)cc3)c2n1,-0.492 and -0.386,0.216 and 0.226,-0.208 and 0.0937,0.455 and 0.814,0.81 and 0.675,1.08 and 0.789,0.804 and 1.19,161 (active) and 193 (active),-0.458 and 0.184,0.12 and 0.28
COC(=O)C1=C(C)N(Cc2ccccc2)[C@]23O[C@](C(=O)OC)(C(=O)N2[C@@H]1c1ccccc1)[C@H]1C(=O)N(c2ccccc2)C(=O)[C@H]13,-0.387 and -0.343,0.446 and 0.277,-0.0747 and 0.41,-0.116 and 0.883,1.18 and 0.445,0.288 and 0.212,1.07 and 1.09,-0.507 (inactive) and -0.154 (inactive),0.0931 and 0.64,0.192 and -0.0672
C[N+](C)(C)CCCCCCNC(=O)[C@H]1C[C@H]2C(=O)N[C@@H](CCCC[N+](C)(C)C)C(=O)N2[C@H]1c1ccc(O)cc1,0.267 and 0.341,0.137 and 0.115,-0.106 and -0.158,0.105 and 0.129,-0.2 and -0.619,-0.0293 and -0.0659,1.07 and 1.41,0.996 (inactive) and -0.0859 (inactive),-0.15 and -0.508,-0.0994 and 0.2
CCOC(=O)C[C@H]1[C@H](OC(=O)c2ccccc2-c2ccccc2)[C@@H](NC(=O)c2ccccc2)c2cc(OCCCO)ccc2N1C(=O)c1ccc2ccccc2n1,-0.0767 and -0.127,0.455 and 0.0871,0.0047 and -0.094,0.507 and 0.191,0.708 and 0.964,-0.106 and 0.749,0.738 and 0.565,-0.129 (inactive) and -0.113 (inactive),0.214 and 0.306,0.347 and -0.0994
CCOC(=O)[C@H](Cc1ccccc1)NC(=O)CCC1CC(OC(=O)NCc2cccc3ccccc23)CC2(CCCC(COC(=O)NCCCN3CCCC3=O)O2)O1 (stereo not given in full),-0.511,0.221,-0.107,0.122,1.1,0.412,0.783,-0.81 (inactive),0.249,-0.0994
CO[C@@H]1COC(=O)[C@H](Cc2ccccc2)NC(=O)CC=C[C@@H](C)[C@H](OC)COC(=O)[C@@H](C)NC(=O)CC=C[C@H]1C,-0.501 and -1.33,1.23 and 0.603,-0.132 and -0.168,0.0044 and 0.401,-0.223 and -0.012,-0.258 and -0.159,0.383 and 0.284,0.361 (inactive) and -0.178 (inactive),0.409 and -0.084,0.154 and -0.271
C=C[C@@H](OC)[C@H](O)c1ccc(OC)c(O)c1,-0.407 and 0.724,0.415 and -0.675,0.177 and -0.175,0.0573 and -1.49,0.113 and -0.602,-0.44 and -0.559,0.225 and -0.758,0.0163 (inactive) and -0.152 (inactive),-0.209 and -0.844,-0.0994 and -0.296
CC(C)CCN1CCc2nc(-c3ccccc3)c3c(c2C1)CO[C@@H](C)C3,1.3,0.0532,-0.0996,0.491,0.698,0.334,1.17,-0.174 (inactive),0.57,0.208
C=CCN(C(=O)C(c1cccs1)N(C(=O)/C=C\C(=O)O)C(C)(C)CO)C(C)(C)C (stereo not given),-0.0667 and 0.0338,-0.543 and -0.24,0.0929 and -0.126,-0.433 and -0.781,-1.07 and -0.925,1.32 and 1.05,1.27 and 1.24,-1.03 (inactive) and -1.13 (inactive),-0.114 and -0.867,-0.0994 and -0.385
C=CCN(Cc1ccccc1)C(=O)C1N(CCCCCCO)C(=O)C2C(C(=O)O)C3C=CC21O3 (stereo not given),1.09 and 1.2,-1.16 and -1.37,-0.236 and -0.323,-1.2 and -1.78,-1.18 and -1.23,0.614 and 0.705,1.41 and 1.4,0.639 (inactive) and -0.331 (inactive),-0.841 and -0.708,-0.5 and -0.204
C[N+](C)(C)CCCCNC(=O)[C@H]1C[C@H]2C(=O)N[C@@H](CCCC[N+](C)(C)C)C(=O)N2[C@H]1c1cccc(OCCO)c1,-0.0665 and -0.363,-0.422 and 1.12,-0.0744 and -0.149,1.24 and 0.967,-0.0613 and 0.622,1.24 and 0.211,0.973 and 1.38,-0.194 (inactive) and -0.269 (inactive),0.613 and 0.743,0.142 and -0.41
O=C1NC(=O)C2C1C=CC(C(O)c1ccc([N+](=O)[O-])cc1)N2Nc1ccc(Cl)cc1Cl (stereo not given),0.396 and 1.04,0.0888 and 1.29,-0.0044 and 0.115,0.694 and 0.322,1.13 and 0.991,1.18 and 1.78,0.939 and 1.21,0.0748 (inactive) and -0.358 (inactive),0.848 and 1.54,-0.226 and -0.236
CCCCN1CC=CC23O[C@@H]4C=CCCOC(=O)C4[C@H]2C(=O)N(C(C)CO)[C@@H]3C1=O (stereo not given in full),0.385 and 0.252,-0.371 and 0.204,-0.0753 and -0.135,-0.228 and 0.292,-0.921 and -0.936,1.1 and 0.324,0.839 and 1.04,0.489 (inactive) and -0.469 (inactive),-0.337 and 0.104,-0.137 and 0.251
C=CCN(C(=O)C1N(CCOCCO)C(=O)C2C(C(=O)O)C3C=CC21O3)C(C)(C)C (stereo not given),0.977 and 0.412,-0.768 and -0.863,-0.25 and -0.262,-1.82 and -1.11,-2.44 and -1.36,-0.774 and -0.717,-0.643 and -0.383,0.97 (inactive) and -0.383 (inactive),-1.09 and -1.91,-0.175 and 0.0156
O=C1C[C@]2(c3ccc([N+](=O)[O-])cc3)C(=O)N(Cc3ccccc3)c3cc(CO)ccc3[C@H]2N1C1CCCCC1,-0.391 and -0.0715,0.0304 and -0.0759,-0.145 and 0.103,-0.416 and 0.208,0.168 and 0.853,-0.183 and 0.819,1.25 and 1.12,-0.0521 (inactive) and 0.981 (inactive),-0.0791 and -0.129,-0.185 and 1.38
COC(=O)C1=C2N(Cc3ccccc3)C(C)=C(C(=O)OC)[C@@H](c3ccccc3)N2C(=O)[C@](O)(C(=O)OC)C1,-0.416 and -0.485,0.969 and 0.932,-0.166 and -0.0477,0.0291 and 0.291,1.12 and 0.305,0.598 and -0.247,1.09 and -0.265,-0.0085 (inactive) and 0.0331 (inactive),0.084 and 0.0516,0.065 and -0.0237
